# Measurements as given in article PMC7862700, “An all-to-all approach to the identification of sequence-specific readers for epigenetic DNA modifications on cytosine”.
# Assays:
# Test in all cases: DAPPL (digital affinity profiling via proximity ligation, sequencing); 10 mM Tris-HCl pH 7.5, 50 mM NaCl, 1 mM DTT, 4% glycerol, room temperature, 30 min; GST-TFs on glutathione beads, 16-mer random dsDNA library, 0.1% formaldehyde crosslink after washing; high values mean tight binding
# [1] = target: T1, FLI1 (Homo sapiens, UniProt Q01543 1-452); settings: protein: recombinant; tags: N-terminal GST; dsDNA, one strand shown
# T1 sequence: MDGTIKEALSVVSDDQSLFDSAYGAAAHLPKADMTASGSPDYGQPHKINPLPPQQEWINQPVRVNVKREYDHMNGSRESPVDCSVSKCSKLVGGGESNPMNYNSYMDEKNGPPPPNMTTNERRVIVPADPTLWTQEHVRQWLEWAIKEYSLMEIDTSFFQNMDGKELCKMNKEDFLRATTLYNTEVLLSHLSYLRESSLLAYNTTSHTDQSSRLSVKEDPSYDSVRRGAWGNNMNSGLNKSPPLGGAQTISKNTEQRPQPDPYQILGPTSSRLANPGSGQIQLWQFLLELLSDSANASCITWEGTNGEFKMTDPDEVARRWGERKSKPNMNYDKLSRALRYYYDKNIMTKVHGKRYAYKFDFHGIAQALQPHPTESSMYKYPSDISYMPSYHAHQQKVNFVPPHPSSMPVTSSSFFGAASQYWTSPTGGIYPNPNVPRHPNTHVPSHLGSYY
# Procedure, shortened: (§1)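 GST fusions of human transcription factors were expressed in yeast and captured with glutathione beads. Once given DNA barcodes and pooled alongside a tag-only sample, they were incubated for 30 min at room temperature with 200 nmole of a random double-stranded 16-mer DNA library in Tris/NaCl/DTT/glycerol buffer, then washed, crosslinked (0.1% formaldehyde), proximity-ligated, PCR-amplified and sequenced on an Illumina NextSeq500. The binding signal of each hexamer is its read frequency for a factor divided by its frequency for the tag-only sample.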
# [2] = target: T2, ELK1 (Homo sapiens, UniProt P19419 1-428); settings: protein: recombinant; tags: N-terminal GST; dsDNA, one strand shown
# T2 sequence: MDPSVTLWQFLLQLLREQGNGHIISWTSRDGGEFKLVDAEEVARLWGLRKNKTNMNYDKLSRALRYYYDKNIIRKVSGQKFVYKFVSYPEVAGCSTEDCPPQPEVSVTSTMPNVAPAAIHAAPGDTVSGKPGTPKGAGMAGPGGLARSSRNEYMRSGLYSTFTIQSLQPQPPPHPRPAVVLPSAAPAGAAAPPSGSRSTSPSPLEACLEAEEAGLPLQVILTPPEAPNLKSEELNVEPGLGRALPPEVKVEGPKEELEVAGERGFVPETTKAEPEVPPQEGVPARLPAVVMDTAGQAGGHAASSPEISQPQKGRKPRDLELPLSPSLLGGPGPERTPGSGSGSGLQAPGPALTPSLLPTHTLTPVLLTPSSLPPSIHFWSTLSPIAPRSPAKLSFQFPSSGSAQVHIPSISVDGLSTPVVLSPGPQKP
# Procedure, shortened: as §1
# [3] = target: T3, GABPA (Homo sapiens, UniProt Q06546 1-454); settings: protein: recombinant; tags: N-terminal GST; dsDNA, one strand shown
# T3 sequence: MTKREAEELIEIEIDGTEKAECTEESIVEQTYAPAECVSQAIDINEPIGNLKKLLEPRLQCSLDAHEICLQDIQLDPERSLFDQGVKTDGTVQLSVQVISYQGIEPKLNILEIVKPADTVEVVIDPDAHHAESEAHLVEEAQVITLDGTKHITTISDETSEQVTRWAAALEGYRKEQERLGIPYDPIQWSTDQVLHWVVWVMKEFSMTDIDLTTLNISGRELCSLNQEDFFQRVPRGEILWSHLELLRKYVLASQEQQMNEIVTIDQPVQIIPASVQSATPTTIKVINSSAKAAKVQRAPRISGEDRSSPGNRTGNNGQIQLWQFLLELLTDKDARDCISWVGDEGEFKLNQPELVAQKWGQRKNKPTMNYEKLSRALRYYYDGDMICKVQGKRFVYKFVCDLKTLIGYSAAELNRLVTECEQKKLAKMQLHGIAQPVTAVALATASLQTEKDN
# Procedure, shortened: as §1
# [4] = target: T4, ERG (Homo sapiens, UniProt P11308 1-479); settings: protein: recombinant; tags: N-terminal GST; dsDNA, one strand shown
# T4 sequence: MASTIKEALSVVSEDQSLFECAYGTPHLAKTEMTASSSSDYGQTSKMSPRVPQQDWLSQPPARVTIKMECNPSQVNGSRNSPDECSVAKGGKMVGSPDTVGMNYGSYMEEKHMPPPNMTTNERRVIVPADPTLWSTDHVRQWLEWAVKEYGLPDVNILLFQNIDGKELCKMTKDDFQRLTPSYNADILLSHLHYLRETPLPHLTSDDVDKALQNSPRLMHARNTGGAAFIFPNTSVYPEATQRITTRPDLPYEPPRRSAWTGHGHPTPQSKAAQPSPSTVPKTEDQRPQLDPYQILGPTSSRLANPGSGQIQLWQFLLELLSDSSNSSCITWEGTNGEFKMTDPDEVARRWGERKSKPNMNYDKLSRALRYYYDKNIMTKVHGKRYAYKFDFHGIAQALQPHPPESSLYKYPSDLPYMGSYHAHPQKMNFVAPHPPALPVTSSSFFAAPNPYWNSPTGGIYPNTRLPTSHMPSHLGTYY
# Procedure, shortened: as §1
# [5] = target: ELF1 (Homo sapiens, UniProt P32519 1-619); settings: protein: recombinant; tags: N-terminal GST; dsDNA, one strand shown
# Sequence of ELF1 (P32519 whole entry): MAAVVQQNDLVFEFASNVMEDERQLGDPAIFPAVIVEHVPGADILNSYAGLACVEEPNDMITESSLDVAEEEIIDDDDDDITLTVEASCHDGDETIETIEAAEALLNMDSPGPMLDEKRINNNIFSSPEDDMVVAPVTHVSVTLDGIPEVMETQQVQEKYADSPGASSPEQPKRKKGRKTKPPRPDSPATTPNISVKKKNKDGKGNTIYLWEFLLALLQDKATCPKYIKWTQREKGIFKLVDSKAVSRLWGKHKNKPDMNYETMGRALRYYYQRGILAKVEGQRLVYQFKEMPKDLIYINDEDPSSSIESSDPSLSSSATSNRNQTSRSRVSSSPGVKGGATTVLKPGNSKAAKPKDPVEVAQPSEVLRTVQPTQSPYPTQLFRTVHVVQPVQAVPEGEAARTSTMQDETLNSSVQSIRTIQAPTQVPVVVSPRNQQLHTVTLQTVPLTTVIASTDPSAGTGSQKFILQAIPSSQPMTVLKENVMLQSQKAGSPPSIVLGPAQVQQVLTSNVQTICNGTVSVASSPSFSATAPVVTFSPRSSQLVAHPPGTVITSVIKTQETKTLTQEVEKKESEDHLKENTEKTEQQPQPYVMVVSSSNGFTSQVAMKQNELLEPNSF
# Procedure, shortened: as §1
# [6] = target: T5, EHF (Homo sapiens, UniProt Q9NZC4 1-300); settings: protein: recombinant; tags: N-terminal GST; dsDNA, one strand shown
# T5 sequence: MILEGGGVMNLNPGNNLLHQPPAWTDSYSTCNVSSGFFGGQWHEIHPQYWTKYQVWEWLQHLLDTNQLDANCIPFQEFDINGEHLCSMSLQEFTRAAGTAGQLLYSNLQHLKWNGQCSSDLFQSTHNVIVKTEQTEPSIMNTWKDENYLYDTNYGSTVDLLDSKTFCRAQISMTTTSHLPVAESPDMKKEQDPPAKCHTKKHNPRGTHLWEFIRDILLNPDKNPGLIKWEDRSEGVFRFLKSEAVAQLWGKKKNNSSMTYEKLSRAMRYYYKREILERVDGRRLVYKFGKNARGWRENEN
# Procedure, shortened: as §1
# [7] = target: SPI1 (Homo sapiens, UniProt P17947 1-270); settings: protein: recombinant; tags: N-terminal GST; dsDNA, one strand shown
# Procedure, shortened: as §1
# [8] = target: SPIB (Homo sapiens, UniProt Q01892 1-262); settings: protein: recombinant; tags: N-terminal GST; dsDNA, one strand shown
# Sequence of SPIB (Q01892 whole entry): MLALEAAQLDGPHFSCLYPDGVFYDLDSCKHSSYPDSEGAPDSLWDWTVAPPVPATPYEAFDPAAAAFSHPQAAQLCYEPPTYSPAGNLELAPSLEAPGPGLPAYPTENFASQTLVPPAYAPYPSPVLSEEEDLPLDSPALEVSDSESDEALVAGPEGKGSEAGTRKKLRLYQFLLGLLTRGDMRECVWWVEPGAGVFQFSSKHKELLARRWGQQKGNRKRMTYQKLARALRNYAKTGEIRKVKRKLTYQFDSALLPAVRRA
# Procedure, shortened: as §1
# [9] = target: T6, ELK3 (Homo sapiens, UniProt P41970 1-407); settings: protein: recombinant; tags: N-terminal GST; dsDNA, one strand shown
# T6 sequence: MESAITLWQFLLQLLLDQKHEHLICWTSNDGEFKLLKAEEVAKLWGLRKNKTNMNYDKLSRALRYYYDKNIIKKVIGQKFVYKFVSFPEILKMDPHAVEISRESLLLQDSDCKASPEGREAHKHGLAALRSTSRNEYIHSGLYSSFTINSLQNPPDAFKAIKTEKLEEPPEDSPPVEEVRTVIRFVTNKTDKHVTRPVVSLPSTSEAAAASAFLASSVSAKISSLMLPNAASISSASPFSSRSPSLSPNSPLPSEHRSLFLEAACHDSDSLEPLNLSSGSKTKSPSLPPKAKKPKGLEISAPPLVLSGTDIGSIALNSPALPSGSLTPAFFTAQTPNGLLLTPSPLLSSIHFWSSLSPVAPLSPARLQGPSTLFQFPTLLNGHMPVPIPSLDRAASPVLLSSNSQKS
# Procedure, shortened: as §1
# [10] = target: T7, FEV (Homo sapiens, UniProt Q99581 1-238); settings: protein: recombinant; tags: N-terminal GST; dsDNA, one strand shown
# T7 sequence: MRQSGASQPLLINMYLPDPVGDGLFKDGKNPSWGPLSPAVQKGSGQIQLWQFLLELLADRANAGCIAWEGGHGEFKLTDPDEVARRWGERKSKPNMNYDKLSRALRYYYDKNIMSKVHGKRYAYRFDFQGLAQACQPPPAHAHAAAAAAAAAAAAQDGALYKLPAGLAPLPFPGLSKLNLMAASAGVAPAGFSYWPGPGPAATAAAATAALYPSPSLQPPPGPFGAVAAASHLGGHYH
# Procedure, shortened: as §1
# [11] = target: ETV5 (Homo sapiens, UniProt P41161 1-510); settings: protein: recombinant; tags: N-terminal GST; dsDNA, one strand shown
# Sequence of ETV5 (P41161 whole entry): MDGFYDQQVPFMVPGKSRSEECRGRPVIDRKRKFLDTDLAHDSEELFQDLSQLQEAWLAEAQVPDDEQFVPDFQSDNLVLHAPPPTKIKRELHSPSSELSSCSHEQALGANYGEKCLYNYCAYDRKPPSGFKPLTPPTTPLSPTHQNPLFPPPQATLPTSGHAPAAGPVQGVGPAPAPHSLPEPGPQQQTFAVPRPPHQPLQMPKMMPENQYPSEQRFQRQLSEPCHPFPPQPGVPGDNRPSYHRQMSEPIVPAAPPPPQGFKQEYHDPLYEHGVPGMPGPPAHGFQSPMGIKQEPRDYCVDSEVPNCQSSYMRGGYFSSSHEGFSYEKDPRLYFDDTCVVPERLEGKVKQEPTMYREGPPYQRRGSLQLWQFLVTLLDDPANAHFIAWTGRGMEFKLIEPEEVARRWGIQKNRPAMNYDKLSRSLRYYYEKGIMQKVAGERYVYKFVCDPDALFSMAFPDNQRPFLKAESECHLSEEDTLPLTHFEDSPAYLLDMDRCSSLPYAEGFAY
# Procedure, shortened: as §1
# [12] = target: HSF1 (Homo sapiens, UniProt Q00613 1-529); settings: protein: recombinant; tags: N-terminal GST; chain copies: 3; dsDNA, one strand shown
# Sequence of HSF1 (Q00613 whole entry): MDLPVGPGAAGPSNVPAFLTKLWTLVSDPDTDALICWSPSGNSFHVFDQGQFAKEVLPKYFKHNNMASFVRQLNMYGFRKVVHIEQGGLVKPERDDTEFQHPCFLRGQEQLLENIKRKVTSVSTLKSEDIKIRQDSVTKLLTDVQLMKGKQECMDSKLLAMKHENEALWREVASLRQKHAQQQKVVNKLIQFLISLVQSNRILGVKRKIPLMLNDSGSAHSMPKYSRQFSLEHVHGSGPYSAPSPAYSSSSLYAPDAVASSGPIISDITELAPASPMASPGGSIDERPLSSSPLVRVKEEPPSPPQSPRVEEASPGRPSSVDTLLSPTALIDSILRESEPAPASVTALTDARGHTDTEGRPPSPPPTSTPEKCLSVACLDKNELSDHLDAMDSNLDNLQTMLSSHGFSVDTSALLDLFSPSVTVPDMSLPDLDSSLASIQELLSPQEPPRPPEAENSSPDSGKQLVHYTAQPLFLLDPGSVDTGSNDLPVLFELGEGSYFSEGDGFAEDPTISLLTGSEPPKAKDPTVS
# Procedure, shortened: as §1
# [13] = target: T8, SPIC (Homo sapiens, UniProt Q8N5J4 1-248); settings: protein: recombinant; tags: N-terminal GST; dsDNA, one strand shown
# T8 sequence: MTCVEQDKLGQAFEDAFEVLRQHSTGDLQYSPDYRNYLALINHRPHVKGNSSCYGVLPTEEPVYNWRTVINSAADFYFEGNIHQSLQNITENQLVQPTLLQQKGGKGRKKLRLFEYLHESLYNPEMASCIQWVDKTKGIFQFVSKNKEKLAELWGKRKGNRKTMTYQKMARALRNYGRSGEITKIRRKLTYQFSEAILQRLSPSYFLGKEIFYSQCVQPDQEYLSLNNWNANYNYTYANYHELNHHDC
# Procedure, shortened: as §1
# [14] = target: ELF4 (Homo sapiens, UniProt Q99607 1-663); settings: protein: recombinant; tags: N-terminal GST; dsDNA, one strand shown
# Sequence of ELF4 (Q99607 whole entry): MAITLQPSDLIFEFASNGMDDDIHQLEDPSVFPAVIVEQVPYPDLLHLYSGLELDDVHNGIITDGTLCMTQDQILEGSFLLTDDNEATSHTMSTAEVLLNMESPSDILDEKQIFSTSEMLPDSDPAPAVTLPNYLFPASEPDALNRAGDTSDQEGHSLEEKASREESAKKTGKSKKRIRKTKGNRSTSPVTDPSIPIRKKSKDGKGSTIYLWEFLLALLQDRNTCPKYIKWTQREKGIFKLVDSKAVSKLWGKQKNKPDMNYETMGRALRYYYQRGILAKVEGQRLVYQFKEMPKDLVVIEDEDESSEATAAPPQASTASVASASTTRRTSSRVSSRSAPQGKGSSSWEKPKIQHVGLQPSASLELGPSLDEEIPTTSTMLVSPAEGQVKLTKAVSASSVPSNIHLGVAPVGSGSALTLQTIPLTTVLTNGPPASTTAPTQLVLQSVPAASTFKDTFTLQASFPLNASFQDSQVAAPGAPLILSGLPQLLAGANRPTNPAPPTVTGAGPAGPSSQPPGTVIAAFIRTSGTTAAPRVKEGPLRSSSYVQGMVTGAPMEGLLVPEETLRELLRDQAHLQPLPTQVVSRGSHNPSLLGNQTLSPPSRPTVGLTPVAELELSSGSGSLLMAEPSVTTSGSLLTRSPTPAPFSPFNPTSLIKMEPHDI
# Procedure, shortened: as §1
# [15] = target: T9, ELK4 (Homo sapiens, UniProt P28324-2 1-405); settings: protein: recombinant; tags: N-terminal GST; dsDNA, one strand shown
# T9 sequence: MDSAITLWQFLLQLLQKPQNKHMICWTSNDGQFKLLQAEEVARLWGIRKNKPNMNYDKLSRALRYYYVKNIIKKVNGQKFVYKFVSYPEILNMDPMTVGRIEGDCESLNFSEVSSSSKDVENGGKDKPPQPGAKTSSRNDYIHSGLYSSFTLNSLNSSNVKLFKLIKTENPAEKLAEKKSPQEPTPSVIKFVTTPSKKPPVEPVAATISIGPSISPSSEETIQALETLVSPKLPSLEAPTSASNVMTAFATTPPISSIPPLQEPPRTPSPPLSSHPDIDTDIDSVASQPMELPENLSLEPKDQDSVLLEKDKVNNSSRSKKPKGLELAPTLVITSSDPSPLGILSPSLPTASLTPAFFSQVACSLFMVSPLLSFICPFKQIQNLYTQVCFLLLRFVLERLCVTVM
# Procedure, shortened: as §1
# [16] = target: T10, ETV2 (Homo sapiens, UniProt O00321 1-342); settings: protein: recombinant; tags: N-terminal GST; dsDNA, one strand shown
# T10 sequence: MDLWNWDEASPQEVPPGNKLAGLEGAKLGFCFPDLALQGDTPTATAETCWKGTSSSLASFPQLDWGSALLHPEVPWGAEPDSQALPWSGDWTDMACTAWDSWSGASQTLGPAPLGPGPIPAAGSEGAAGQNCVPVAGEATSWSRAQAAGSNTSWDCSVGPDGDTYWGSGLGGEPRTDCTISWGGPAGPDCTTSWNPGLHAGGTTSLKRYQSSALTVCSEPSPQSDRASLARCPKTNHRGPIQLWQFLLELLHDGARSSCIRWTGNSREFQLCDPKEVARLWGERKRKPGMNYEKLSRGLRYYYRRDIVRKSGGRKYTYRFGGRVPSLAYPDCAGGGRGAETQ
# Procedure, shortened: as §1
# [17] = target: T11, ELF3 (Homo sapiens, UniProt P78545 1-371); settings: protein: recombinant; tags: N-terminal GST; dsDNA, one strand shown
# T11 sequence: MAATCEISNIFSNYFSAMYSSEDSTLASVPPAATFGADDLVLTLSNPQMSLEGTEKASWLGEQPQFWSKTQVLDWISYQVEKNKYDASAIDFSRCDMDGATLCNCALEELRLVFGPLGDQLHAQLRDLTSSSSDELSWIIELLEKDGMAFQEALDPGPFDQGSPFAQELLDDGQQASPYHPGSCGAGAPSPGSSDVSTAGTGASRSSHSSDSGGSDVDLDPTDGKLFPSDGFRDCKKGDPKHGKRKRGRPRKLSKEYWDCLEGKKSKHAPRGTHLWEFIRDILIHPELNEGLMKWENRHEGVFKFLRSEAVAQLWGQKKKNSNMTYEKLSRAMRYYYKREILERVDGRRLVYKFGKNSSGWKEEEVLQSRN
# Procedure, shortened: as §1
# [18] = target: CRX (Homo sapiens, UniProt O43186 1-299); settings: protein: recombinant; tags: N-terminal GST; dsDNA, one strand shown
# Sequence of CRX (O43186 whole entry): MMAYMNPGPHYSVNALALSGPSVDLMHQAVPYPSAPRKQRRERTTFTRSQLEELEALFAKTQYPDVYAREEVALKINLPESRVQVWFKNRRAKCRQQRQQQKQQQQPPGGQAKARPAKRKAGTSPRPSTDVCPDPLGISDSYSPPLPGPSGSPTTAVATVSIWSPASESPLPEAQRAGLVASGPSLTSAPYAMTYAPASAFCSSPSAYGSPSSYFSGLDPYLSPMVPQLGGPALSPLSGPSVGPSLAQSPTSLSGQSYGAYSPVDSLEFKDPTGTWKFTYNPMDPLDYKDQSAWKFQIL
# Procedure, shortened: as §1
# [19] = target: ETV1 (Homo sapiens, UniProt P50549 1-477); settings: protein: recombinant; tags: N-terminal GST; dsDNA, one strand shown
# Sequence of ETV1 (P50549 whole entry): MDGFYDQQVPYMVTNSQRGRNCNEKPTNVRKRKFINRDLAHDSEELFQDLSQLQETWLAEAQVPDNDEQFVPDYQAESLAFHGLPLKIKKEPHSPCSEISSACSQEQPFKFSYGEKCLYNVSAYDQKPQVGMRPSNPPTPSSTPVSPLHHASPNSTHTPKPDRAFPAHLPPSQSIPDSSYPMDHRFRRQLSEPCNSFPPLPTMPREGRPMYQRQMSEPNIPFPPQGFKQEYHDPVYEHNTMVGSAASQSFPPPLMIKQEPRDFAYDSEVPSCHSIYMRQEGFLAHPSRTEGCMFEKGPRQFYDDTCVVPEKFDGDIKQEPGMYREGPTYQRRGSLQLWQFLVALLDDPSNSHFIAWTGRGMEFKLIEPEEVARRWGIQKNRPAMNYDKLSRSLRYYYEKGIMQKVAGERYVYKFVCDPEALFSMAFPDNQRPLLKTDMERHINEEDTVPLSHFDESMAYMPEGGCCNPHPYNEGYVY
# Procedure, shortened: as §1
sequence,measurement,setting,value
AACCTT,binding signal,[1],"1.3 fold enrichment (6-mer frequency, TF over GST control)"
same,binding signal,[2],"1.25 fold enrichment (6-mer frequency, TF over GST control)"
same,binding signal,[3],"1.25 fold enrichment (6-mer frequency, TF over GST control)"
same,binding signal,[4],"1.26 fold enrichment (6-mer frequency, TF over GST control)"
same,binding signal,[5],"1.33 fold enrichment (6-mer frequency, TF over GST control)"
same,binding signal,[6],"1.33 fold enrichment (6-mer frequency, TF over GST control)"
same,binding signal,[7],"1.26 fold enrichment (6-mer frequency, TF over GST control)"
same,binding signal,[8],"1.34 fold enrichment (6-mer frequency, TF over GST control)"
same,binding signal,[9],"1.33 fold enrichment (6-mer frequency, TF over GST control)"
same,binding signal,[10],"1.24 fold enrichment (6-mer frequency, TF over GST control)"
same,binding signal,[11],"1.3 fold enrichment (6-mer frequency, TF over GST control)"
same,binding signal,[12],"1.66 fold enrichment (6-mer frequency, TF over GST control)"
same,binding signal,[13],"1.17 fold enrichment (6-mer frequency, TF over GST control)"
same,binding signal,[14],"1.27 fold enrichment (6-mer frequency, TF over GST control)"
same,binding signal,[15],"1.36 fold enrichment (6-mer frequency, TF over GST control)"
same,binding signal,[16],"1.13 fold enrichment (6-mer frequency, TF over GST control)"
same,binding signal,[17],"1.23 fold enrichment (6-mer frequency, TF over GST control)"
same,binding signal,[18],"1.39 fold enrichment (6-mer frequency, TF over GST control)"
same,binding signal,[19],"1.29 fold enrichment (6-mer frequency, TF over GST control)"
